According to PubChem BioAssay (NCI):
The panel holds about 83,000 compounds, 20% with a hit somewhere; the sample as a whole holds those more often.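 Single-concentration screen, 48 h exposure, 96-well plates. Endpoint: percent growth. Below 10 = active.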 Values without a mark were called inactive. Calls of active or inactive are those of the source.

How the values were obtained:
Experiment in all cases: NCI-60 one-dose screen, 48 h (100 = growth as untreated, 0 = no growth, -100 = all killed)
Conditions in all cases: 10 µM unless noted
[1] = system: NCI-H23 lung
[2] = system: NCI-H226 lung
[3] = system: NCI-H322M lung
[4] = system: HOP-62 NSCLC
[5] = system: NCI-H460 lung
[6] = system: HOP-92 NSCLC
[7] = system: NCI-H522 lung
[8] = system: A549/ATCC NSCLC
[9] = system: 786-0 renal
[10] = system: COLO 205 colon

Structure (SMILES)	growth [1]	growth [2]	growth [3]	growth [4]	growth [5]	growth [6]	growth [7]	growth [8]	growth [9]	growth [10]
CN(C)C(=S)Sc1ccc([N+](=O)[O-])cc1[N+](=O)[O-]	44.4%	49.6%	101%	71.1%	-41.6% (active)	0.304% (active)	-92.1% (active)	43.6%	63.8%	-22.7% (active)
CC(C)[C@H]1COC(=O)N1[C@@H]1C(=O)N([C@@H](CCC(=O)N2CCN(C3CCCC3)CC2)C(=O)N[C@@H]2CCCc3ccccc32)[C@@H]1/C=C/c1cccc(Cl)c1	72.1%	88.9%	57.9%	79%	46.2%	31.4%	75.5%	35.9%	54.9%	57.7%
Cc1cc(NN=C(c2ccc(O)cc2)c2ccc(O)cc2)c([N+](=O)[O-])cc1[N+](=O)[O-]	31.9%	99.2%	59.1%	54.2%	27.3%	40%	15.4%	11.8%	-5.42% (active)	98.6%
COc1ccc(C2CC(c3cc(OC)c(OC)c(OC)c3)=NN2C(C)=O)cc1OCC(=O)Nc1nc2ccc(C(F)(F)F)cc2s1 (stereo not given)	67.3%	40.2%	79.6%	57.1%	67.6%	-3.98% (active)	66.6%	50.5%	60.1%	85%
C[C@@H]1C[C@H]2C(=O)O[C@@H](C)[C@H](NC(=O)[C@H](Cc3cc(F)cc(F)c3)NC(=O)Nc3ccc(C4CC4)cc3F)C(=O)N3CCC[C@H]3C(=O)N3CCCC[C@H]3C(=O)N[C@@H](C)C(=O)N2C1	28.7%	19.8%	45.4%	27.8%	13.6%	3.54% (active)	19.4%	18.3%	20%	-33.2% (active)
C[C@H]1[C@H](C)CC[C@]2(C(=O)O)CC[C@]3(C)C(=CC[C@@H]4[C@@]5(C)C/C(=C/c6cccnc6)[C@H](O)C(C)(C)[C@@H]5CC[C@]43C)[C@H]12	14.3% [100 µM]	-24.2% [100 µM] (active)	-16.4% [100 µM] (active)	-29.1% [100 µM] (active)	-31.1% [100 µM] (active)	-3.06% [100 µM] (active)	-4.55% [100 µM] (active)	8.85% [100 µM] (active)	1.92% [100 µM] (active)	-80.4% [100 µM] (active)
COc1ccc(/C=C/C(=C/c2c(O)[nH]c3cc(Br)ccc23)N=O)cc1	111%	103%	113%	111%	108%	116%	105%	104%	112%	126%
Nc1nc(Nc2ccccc2)c2ncn(Cc3cc4c(cc3Br)OCO4)c2n1	23.2%	29.4%	30.2%	11.3%	5.33% (active)	40%	-40.5% (active)	13.5%	20.3%	-38.3% (active)
N#C/C(C(=O)c1ccccc1)=C1/C(=O)Nc2ccc(F)cc21	98.4%	95.4%	108%	84.8%	106%	115%	96.6%	105%	101%	119%
C=C(C)[C@@H]1CC[C@]2(C)[C@H](CC[C@@H]3[C@@H]([C@@](C)(O)CCC=C(C)C)CC[C@]32C)[C@@]1(C)CCC(=O)O	-5.71% [100 µM] (active)	-41.5% [100 µM] (active)	-6.31% [100 µM] (active)	-61.4% [100 µM] (active)	-34.9% [100 µM] (active)	-49.4% [100 µM] (active)	-13.6% [100 µM] (active)	14.9% [100 µM]	1.09% [100 µM] (active)	-69.5% [100 µM] (active)
CC(=O)Nc1ccc(C=Nc2ccc3ccccc3c2)cc1	105%	100%	111%	114%	111%	81.6%	13.5%	106%	106%	115%
CCOC(=O)C(=Cc1ccccc1[N+](=O)[O-])C(=O)OCC	14.4%	42.3%	89.2%	27.3%	49.5%	9.84% (active)	-1.64% (active)	53.6%	28.2%	-42.2% (active)
Cc1nc(Cl)c2c(n1)N(C)c1ccc(Cl)cc1C(C)C2 (stereo not given)	92.5%	87.7%	97.1%	90.4%	92.3%	66%	77.8%	84.6%	90%	97.3%
COCc1nc2ccccc2[nH]1	103%	100%	100%	105%	106%	100%	96.3%	100%	99.4%	109%
C=C(C)[C@@H]1CC[C@]2(C)[C@H](CC[C@@H]3[C@@H]([C@@](C)(O)CCC=C(C)C)CC[C@]32C)[C@@]1(C)CCC(=O)N1CCN(C)CC1	-72% [100 µM] (active)	-72% [100 µM] (active)	-97.5% [100 µM] (active)	-93% [100 µM] (active)	-82.2% [100 µM] (active)	-89.9% [100 µM] (active)	-81.1% [100 µM] (active)	0.566% [100 µM] (active)	-92.7% [100 µM] (active)	-80.8% [100 µM] (active)
Cn1c(=O)c(C#N)c(-c2ccco2)n2c(S(=O)(=O)Cc3ccccc3)nnc12	94.3%	122%	89.1%	104%	79.9%	92.8%	81.2%	92.8%	81.1%	111%
C[C@H]1[C@H](C)CC[C@]2(COC(=O)CCC(=O)O)CC[C@]3(C)C(=CC[C@@H]4[C@@]5(C)CCCNC(C)(C)[C@@H]5CC[C@]43C)[C@H]12	62.8% [100 µM]	76.3% [100 µM]	86.8% [100 µM]	49.1% [100 µM]	66.8% [100 µM]	-7.31% [100 µM] (active)	53.5% [100 µM]	70.9% [100 µM]	55.6% [100 µM]	69.1% [100 µM]
CCOC(=O)c1nn(C2CCCCO2)c2ccc(NC(=O)CSc3nc4ccccc4c(=O)[nH]3)cc12 (stereo not given)	102%	97.6%	92.5%	88.2%	98.9%	92.5%	100%	99.4%	91%	126%
C=C(C)[C@@H]1CC[C@]2(C(=O)OC)CC[C@]3(C)[C@H](CC[C@@H]4[C@@](C)(CCc5nn[nH]n5)[C@H](C(=C)C)CC[C@]43C)[C@@H]12	-13.8% [100 µM] (active)	-19.9% [100 µM] (active)	9.71% [100 µM] (active)	-72.7% [100 µM] (active)	-59.3% [100 µM] (active)	-39.8% [100 µM] (active)	-25.3% [100 µM] (active)	2.03% [100 µM] (active)	-8.74% [100 µM] (active)	-62.9% [100 µM] (active)
C=C(C)[C@@H]1CC[C@]2(C(=O)NCCNCCNCCN)CC[C@]3(C)[C@H](CC[C@@H]4[C@@]5(C)CC[C@H](O)C(C)(C)[C@@H]5CC[C@]43C)[C@@H]12	-51.7% [100 µM] (active)	-23.6% [100 µM] (active)	-83.8% [100 µM] (active)	-69.1% [100 µM] (active)	-100% [100 µM] (active)	-65.4% [100 µM] (active)	-57.8% [100 µM] (active)	-64.6% [100 µM] (active)	-83.5% [100 µM] (active)	-19.5% [100 µM] (active)
